The whole screen tested about 5,500 compounds, of which about 2,000 (36%) were called active. Roughly 18% stayed inconclusive and do not appear here. Cut-off read from the data, not from the text of the source: active = normalized growth mostly below about 0.91 (no sharp cut-off); inconclusive = no clear call, values can overlap the other calls; inactive = mostly above about 0.92. The list shows a part of the results.
Test: chemical genetic growth profiling, strain panel (AID 1159580);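 note: tested at 20 µM; growth read once vehicle control cultures reached saturation at 30 °C; 1 = growth at the plate median or of vehicle wells; lower values mean less growth of the strain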
Settings: growth OD
[1] = S. cerevisiae deletion strains, locus YDL101C, strain DUN1, hits give low values
[2] = S. cerevisiae deletion strains, locus YHR030C, strain SLT2, hits give low values
[3] = S. cerevisiae deletion strains, locus YAL013W, strain DEP1, hits give low values
[4] = S. cerevisiae deletion strains, locus YBR229C, strain ROT2, hits give low values
[5] = S. cerevisiae deletion strains, locus YDL134C, strain PPH21, hits give low values
[6] = S. cerevisiae deletion strains, locus YDR150W, strain NUM1, hits give low values
[7] = S. cerevisiae deletion strains, locus YEL061C, strain CIN8, hits give low values
[8] = S. cerevisiae deletion strains, locus YGR078C, strain PAC10, hits give low values
[9] = S. cerevisiae deletion strains, locus YHR087W, strain rtc3, hits give low values
[10] = S. cerevisiae deletion strains, locus YJR043C, strain POL32, hits give low values
[11] = S. cerevisiae deletion strains, locus YJR075W, strain HOC1, hits give low values
[12] = S. cerevisiae deletion strains, locus YLR039C, strain RIC1, hits give low values
[13] = S. cerevisiae deletion strains, locus YLR058C, strain SHM2 (second series), hits give low values
[14] = S. cerevisiae deletion strains, locus YLR085C, strain ARP6, hits give low values
[15] = S. cerevisiae deletion strains, locus YLR262C, strain YPT6, hits give low values
[16] = S. cerevisiae deletion strains, locus YML094W, strain GIM5, hits give low values
[17] = S. cerevisiae deletion strains, locus YMR219W, strain ESC1, hits give low values
[18] = S. cerevisiae deletion strains, locus YMR263W, strain SAP30, hits give low values
[19] = S. cerevisiae deletion strains, locus YMR307W, strain GAS1, hits give low values
[20] = S. cerevisiae deletion strains, locus YNL153C, strain GIM3, hits give low values
[21] = S. cerevisiae deletion strains, locus YNL298W, strain CLA4 (second series), hits give low values
[22] = S. cerevisiae deletion strains, locus YNL322C, strain KRE1, hits give low values
[23] = S. cerevisiae deletion strains, locus YNR030W, strain Alg12, hits give low values
[24] = S. cerevisiae deletion strains, locus YPL055C, strain LGE1, hits give low values
[25] = S. cerevisiae deletion strains, locus YPL241C, strain CIN2, hits give low values
[26] = S. cerevisiae deletion strains, locus YPR135W, strain CTF4, hits give low values

Measured: normalized growth

COc1ccccc1N1CCN(C(=O)C(C)c2ccc(CC(C)C)cc2)CC1 (stereo unspecified)
inactive: S. cerevisiae deletion strains, locus YAR019C, strain CDC15, hits give low values 0.978 | S. cerevisiae deletion strains, locus YBL105C, strain PKC1, hits give low values 0.983 | S. cerevisiae deletion strains, locus YBR135W, strain CKS1, hits give low values 0.978 | S. cerevisiae deletion strains, locus YBR136W, strain MEC1, hits give low values 0.984 | S. cerevisiae deletion strains, locus YBR160W, strain CDC28, hits give low values 0.975 | S. cerevisiae deletion strains, locus YDL017W, strain CDC7, hits give low values 0.981 | S. cerevisiae deletion strains, locus YDL028C, strain MPS1, hits give low values 0.97 | [1] 0.974 | S. cerevisiae deletion strains, locus YDL108W, strain KIN28, hits give low values 0.968 | S. cerevisiae deletion strains, locus YDL132W, strain cdc53, hits give low values 0.988 | S. cerevisiae deletion strains, locus YDL214C, strain PRR2, hits give low values 0.932 | S. cerevisiae deletion strains, locus YDR052C, strain DBF4, hits give low values 0.99 | S. cerevisiae deletion strains, locus YDR054C, strain cdc34, hits give low values 0.975 | S. cerevisiae deletion strains, locus YDR226W, strain ADK1, hits give low values 0.966 | S. cerevisiae deletion strains, locus YDR477W, strain SNF1, hits give low values 0.921 | S. cerevisiae deletion strains, locus YER123W, strain YCK3, hits give low values 0.923 | S. cerevisiae deletion strains, locus YER133W, strain GLC7, hits give low values 0.954 | S. cerevisiae deletion strains, locus YFL009W, strain cdc4, hits give low values 0.967 | S. cerevisiae deletion strains, locus YFL029C, strain CAK1, hits give low values 0.977 | S. cerevisiae deletion strains, locus YFR003C, strain YPI1, hits give low values 0.983 | S. cerevisiae deletion strains, locus YFR019W, strain FAB1, hits give low values 0.947 | S. cerevisiae deletion strains, locus YFR028C, strain CDC14, hits give low values 0.986 | S. cerevisiae deletion strains, locus YGR040W, strain KSS1, hits give low values 0.936 | S. cerevisiae deletion strains, locus YGR052W, strain FMP48, hits give low values 0.944 | S. cerevisiae deletion strains, locus YGR092W, strain DBF2, hits give low values 0.938 | S. cerevisiae deletion strains, locus YHR079C, strain IRE1, hits give low values 0.93 | S. cerevisiae deletion strains, locus YHR082C, strain KSP1, hits give low values 0.939 | S. cerevisiae deletion strains, locus YHR205W, strain SCH9, hits give low values 0.861 | S. cerevisiae deletion strains, locus YIL147C, strain SLN1, hits give low values 0.981 | S. cerevisiae deletion strains, locus YJL095W, strain BCK1, hits give low values 0.91 | S. cerevisiae deletion strains, locus YJL128C, strain PBS2, hits give low values 0.977 | S. cerevisiae deletion strains, locus YJL157C, strain FAR1, hits give low values 0.968 | S. cerevisiae deletion strains, locus YJR016C, strain ILV3, hits give low values 0.983 | S. cerevisiae deletion strains, locus YJR066W, strain TOR1 (second series), hits give low values 0.946 | S. cerevisiae deletion strains, locus YJR066W, strain TOR1, hits give low values 0.873 | S. cerevisiae deletion strains, locus YKL048C, strain ELM1, hits give low values 0.978 | S. cerevisiae deletion strains, locus YKL067W, strain YNK1, hits give low values 0.933 | S. cerevisiae deletion strains, locus YKL101W, strain HSL1, hits give low values 0.926 | S. cerevisiae deletion strains, locus YKL193C, strain SDS22, hits give low values 0.976 | S. cerevisiae deletion strains, locus YKL203C, strain TOR2, hits give low values 1.01 | S. cerevisiae deletion strains, locus YLR133W, strain CKI1, hits give low values 0.943 | S. cerevisiae deletion strains, locus YLR403W, strain SFP1, hits give low values 0.95 | S. cerevisiae deletion strains, locus YML070W, strain DAK1, hits give low values 0.933 | S. cerevisiae deletion strains, locus YMR001C, strain CDC5, hits give low values 0.972 | S. cerevisiae deletion strains, locus YMR205C, strain PFK2 (second series), hits give low values 0.945 | S. cerevisiae deletion strains, locus YMR277W, strain FCP1, hits give low values 0.966 | S. cerevisiae deletion strains, locus YNL006W, strain LST8, hits give low values 0.964 | S. cerevisiae deletion strains, locus YNL020C, strain ARK1, hits give low values 0.942 | S. cerevisiae deletion strains, locus YNL161W, strain CBK1, hits give low values 0.981 | S. cerevisiae deletion strains, locus YNL183C, strain NPR1, hits give low values 0.963 | S. cerevisiae deletion strains, locus YNL207W, strain RIO2, hits give low values 0.983 | S. cerevisiae deletion strains, locus YNL222W, strain SSU72, hits give low values 0.969 | S. cerevisiae deletion strains, locus YNL307C, strain MCK1 (second series), hits give low values 0.924 | S. cerevisiae deletion strains, locus YOL078W, strain AVO1, hits give low values 0.977 | S. cerevisiae deletion strains, locus YOL136C, strain PFK27, hits give low values 0.909 | S. cerevisiae deletion strains, locus YOR061W, strain CKA2, hits give low values 0.937 | S. cerevisiae deletion strains, locus YOR119C, strain RIO1, hits give low values 0.951 | S. cerevisiae deletion strains, locus YOR231W, strain MKK1, hits give low values 0.904 | S. cerevisiae deletion strains, locus YOR329C, strain SCD5, hits give low values 0.98 | S. cerevisiae deletion strains, locus YPL031C, strain PHO85, hits give low values 0.93 | S. cerevisiae deletion strains, locus YPL153C, strain RAD53, hits give low values 0.919 | S. cerevisiae deletion strains, locus YPL204W, strain HRR25, hits give low values 0.915 | S. cerevisiae deletion strains, locus YPL209C, strain IPL1, hits give low values 0.981 | S. cerevisiae deletion strains, locus YPL256C, strain CLN2, hits give low values 0.877 | S. cerevisiae deletion strains, locus YPR025C, strain CCL1, hits give low values 0.983 | S. cerevisiae deletion strains, locus YPR106W, strain ISR1, hits give low values 0.961 | S. cerevisiae deletion strains, locus YPR111W, strain DBF20, hits give low values 0.95 | S. cerevisiae deletion strains, strain NNK1, hits give low values 0.965 | S. cerevisiae deletion strains, strain TSCII, hits give low values 0.965
active: [2] 0.802 | S. cerevisiae deletion strains, locus YLR113W, strain HOG1, hits give low values 0.829

COc1ccccc1N1CCN(C(=O)c2cccs2)CC1
inactive: [3] 0.998 | [4] 1.01 | [1] 0.991 | [5] 0.959 | [6] 1.04 | [7] 1.01 | [8] 1 | S. cerevisiae deletion strains, locus YGR229C, strain SMI1, hits give low values 0.993 | [2] 0.963 | [9] 0.985 | [10] 1.01 | [11] 1.03 | S. cerevisiae deletion strains, locus YKL190W, strain CNB1, hits give low values 0.99 | [12] 1.01 | [13] 0.984 | [14] 0.889 | [15] 1.13 | [16] 0.972 | [17] 0.988 | [18] 1.02 | [19] 0.849 | [20] 1.04 | [21] 0.981 | [22] 0.993 | [23] 0.957 | [24] 0.99 | [25] 0.957 | [26] 1.1 | S. cerevisiae strains, strain wild type, hits give low values 0.993

COc1ccccc1N1CCN(CCN(C(=O)C2CCCCC2)c2ccccn2)CC1
inactive: S. cerevisiae deletion strains, locus YAL040C, strain CLN3, hits give low values 0.99 | S. cerevisiae deletion strains, locus YCL061C, strain MRC1 (second series), hits give low values 1.01 | S. cerevisiae deletion strains, locus YDR363W, strain ESC2, hits give low values 1.01 | S. cerevisiae deletion strains, locus YER002W, strain NOP16, hits give low values 1.01 | [11] 1.01 | [18] 0.997 | [19] 0.993 | S. cerevisiae deletion strains, locus YNL128W, strain TEP1, hits give low values 1.01 | [20] 1.01 | S. cerevisiae deletion strains, locus YNL175C, strain NOP13, hits give low values 0.999 | S. cerevisiae deletion strains, locus YNL197C, strain WHI3, hits give low values 1 | S. cerevisiae deletion strains, locus YNL224C, strain SQS1, hits give low values 1 | S. cerevisiae deletion strains, locus YOR083W, strain WHI5 (second series), hits give low values 1.05 | [25] 1.01

O=C(Nc1ccc(Cl)cc1)N1CCN(c2ncccc2C(F)(F)F)CC1
inactive: [3] 0.996 | [4] 0.979 | [1] 0.956 | [5] 0.955 | [6] 0.978 | [7] 0.976 | [8] 0.939 | [2] 0.713 | [9] 0.939 | [10] 0.97 | [11] 0.908 | [12] 1.04 | [13] 0.968 | [14] 0.944 | [15] 0.978 | [16] 0.957 | [17] 0.976 | [18] 0.969 | [19] 0.805 | [20] 0.946 | [21] 0.893 | [22] 0.988 | [23] 0.956 | S. cerevisiae deletion strains, locus YOL006C, strain TOP1, hits give low values 0.782 | [24] 0.943 | [25] 0.92 | [26] 1.04

Source: PubChem BioAssay AID1159580 (chemical genetic matrix, 2015)
